# In publication PMC11062922 (Nature Chemical Biology, 2023):
# Like-named read-outs stand apart in the source and are kept apart here.
# Assays:
# AKT2 = tested on: AKT2; design: species or system human, MV4-11 + K-562 + COLO205 + SK-N-BE2 + OVCAR-8; conditions: read-out: apparent Kd, compound concentrations: 100 nM and 1000 nM (sheet 'Samples'), n = 1
# AKT3 = tested on: AKT3; design: species or system human, MV4-11 + K-562 + COLO205 + SK-N-BE2 + OVCAR-8; conditions: read-out: apparent Kd; compound concentrations: 100 nM and 1000 nM (sheet 'Samples'), CATDS: 0.150950387905983; n = 1
# MAP2K2 = tested on: MAP2K2; design: species or system human, MV4-11 + K-562 + COLO205 + SK-N-BE2 + OVCAR-8; conditions: read-out: apparent Kd, compound concentrations: 100 nM and 1000 nM (sheet 'Samples'), n = 1
# MYLK3 = tested on: MYLK3; design: species or system human, MV4-11 + K-562 + COLO205 + SK-N-BE2 + OVCAR-8; conditions: read-out: apparent Kd; compound concentrations: 100 nM and 1000 nM (sheet 'Samples'), CATDS: 0.56668098220649099; n = 1
# NQO1 = tested on: NQO1; design: species or system human, MV4-11 + K-562 + COLO205 + SK-N-BE2 + OVCAR-8; conditions: read-out: apparent Kd; compound concentrations: 100 nM and 1000 nM (sheet 'Samples'), CATDS: 0.17515611913919399; n = 1
# RIOK2 = tested on: RIOK2; design: species or system human, MV4-11 + K-562 + COLO205 + SK-N-BE2 + OVCAR-8; conditions: read-out: apparent Kd; compound concentrations: 100 nM and 1000 nM (sheet 'Samples'), CATDS: 0.13311346938063801; n = 1
# AIFM1 = tested on: AIFM1; design: species or system human, MV4-11 + K-562 + COLO205 + SK-N-BE2 + OVCAR-8; conditions: read-out: apparent Kd; compound concentrations: 100 nM and 1000 nM (sheet 'Samples'), CATDS: 7.0265848272952805E-2; n = 1
# CLK1 = tested on: CLK1; design: species or system human, MV4-11 + K-562 + COLO205 + SK-N-BE2 + OVCAR-8; conditions: read-out: apparent Kd; compound concentrations: 100 nM and 1000 nM (sheet 'Samples'), CATDS: 0.104887627590219; n = 1
# CLK4 = tested on: CLK4; design: species or system human, MV4-11 + K-562 + COLO205 + SK-N-BE2 + OVCAR-8; conditions: read-out: apparent Kd; compound concentrations: 100 nM and 1000 nM (sheet 'Samples'), CATDS: 9.5715512322220406E-2; n = 1
# CSNK1G1 = tested on: CSNK1G1; design: species or system human, MV4-11 + K-562 + COLO205 + SK-N-BE2 + OVCAR-8; conditions: read-out: apparent Kd; compound concentrations: 100 nM and 1000 nM (sheet 'Samples'), CATDS: 5.5121042551324002E-2; n = 1
# DAPK3 = tested on: DAPK3; design: species or system human, MV4-11 + K-562 + COLO205 + SK-N-BE2 + OVCAR-8; conditions: read-out: apparent Kd; compound concentrations: 100 nM and 1000 nM (sheet 'Samples'), CATDS: 8.3155449206082505E-2; n = 1
# DCTPP1 = tested on: DCTPP1; design: species or system human, MV4-11 + K-562 + COLO205 + SK-N-BE2 + OVCAR-8; conditions: read-out: apparent Kd; compound concentrations: 100 nM and 1000 nM (sheet 'Samples'), CATDS: 5.7600915047594299E-2; n = 1
# FN3KRP = tested on: FN3KRP; design: species or system human, MV4-11 + K-562 + COLO205 + SK-N-BE2 + OVCAR-8; conditions: read-out: apparent Kd; compound concentrations: 100 nM and 1000 nM (sheet 'Samples'), CATDS: 6.5569795708597098E-2; n = 1
# FN3K = tested on: FN3K; design: species or system human, MV4-11 + K-562 + COLO205 + SK-N-BE2 + OVCAR-8; conditions: read-out: apparent Kd; compound concentrations: 100 nM and 1000 nM (sheet 'Samples'), CATDS: 6.57741887652563E-2; n = 1
# MAPK3 = tested on: MAPK3; design: species or system human, MV4-11 + K-562 + COLO205 + SK-N-BE2 + OVCAR-8; conditions: read-out: apparent Kd; compound concentrations: 100 nM and 1000 nM (sheet 'Samples'), CATDS: 8.8800747421998102E-2; n = 1
# NEK2 = tested on: NEK2; design: species or system human, MV4-11 + K-562 + COLO205 + SK-N-BE2 + OVCAR-8; conditions: read-out: apparent Kd; compound concentrations: 100 nM and 1000 nM (sheet 'Samples'), CATDS: 7.0168858397625197E-2; n = 1
# PBK = tested on: PBK; design: species or system human, MV4-11 + K-562 + COLO205 + SK-N-BE2 + OVCAR-8; conditions: read-out: apparent Kd; compound concentrations: 100 nM and 1000 nM (sheet 'Samples'), CATDS: 7.2795732103844296E-2; n = 1
# Q6ZSR9 = Q6ZSR9 (human, UniProt Q6ZSR9); design: species or system MV4-11 + K-562 + COLO205 + SK-N-BE2 + OVCAR-8; conditions: read-out: apparent Kd; compound concentrations: 100 nM and 1000 nM (sheet 'Samples'), CATDS: 6.3978551473772294E-2; n = 1
# RABL3 = tested on: RABL3; design: species or system human, MV4-11 + K-562 + COLO205 + SK-N-BE2 + OVCAR-8; conditions: read-out: apparent Kd; compound concentrations: 100 nM and 1000 nM (sheet 'Samples'), CATDS: 7.0827671495760899E-2; n = 1
# TESK1 = tested on: TESK1; design: species or system human, MV4-11 + K-562 + COLO205 + SK-N-BE2 + OVCAR-8; conditions: read-out: apparent Kd; compound concentrations: 100 nM and 1000 nM (sheet 'Samples'), CATDS: 6.7543584282145103E-2; n = 1
# AKT1 = tested on: AKT1; design: species or system human, MV4-11 + K-562 + COLO205 + SK-N-BE2 + OVCAR-8; conditions: read-out: apparent Kd; compound concentrations: 100 nM and 1000 nM (sheet 'Samples'), CATDS: 0.123501580073808; n = 1
# MAP2K1 = tested on: MAP2K1; design: species or system human, MV4-11 + K-562 + COLO205 + SK-N-BE2 + OVCAR-8; conditions: read-out: apparent Kd, compound concentrations: 100 nM and 1000 nM (sheet 'Samples'), n = 1
# NCL = tested on: NCL; design: species or system human, MV4-11 + K-562 + COLO205 + SK-N-BE2 + OVCAR-8; conditions: read-out: apparent Kd; compound concentrations: 100 nM and 1000 nM (sheet 'Samples'), CATDS: 0.116162101404393; n = 1
# PIK3C3 = tested on: PIK3C3; design: species or system human, MV4-11 + K-562 + COLO205 + SK-N-BE2 + OVCAR-8; conditions: read-out: apparent Kd, compound concentrations: 100 nM and 1000 nM (sheet 'Samples'), n = 1
# PIK3CB = tested on: PIK3CB; design: species or system human, MV4-11 + K-562 + COLO205 + SK-N-BE2 + OVCAR-8; conditions: read-out: apparent Kd, compound concentrations: 100 nM and 1000 nM (sheet 'Samples'), n = 1
# PYGL = tested on: PYGL; design: species or system human, MV4-11 + K-562 + COLO205 + SK-N-BE2 + OVCAR-8; conditions: read-out: apparent Kd; compound concentrations: 100 nM and 1000 nM (sheet 'Samples'), CATDS: 9.7642966529981307E-2; n = 1
# TAOK3 = tested on: TAOK3; design: species or system human, MV4-11 + K-562 + COLO205 + SK-N-BE2 + OVCAR-8; conditions: read-out: apparent Kd; compound concentrations: 100 nM and 1000 nM (sheet 'Samples'), CATDS: 0.106339903242866; n = 1
# ADRBK1 = tested on: ADRBK1; design: species or system human, MV4-11 + K-562 + COLO205 + SK-N-BE2 + OVCAR-8; conditions: read-out: apparent Kd, compound concentrations: 100 nM and 1000 nM (sheet 'Samples'), n = 1
# ERBB3 = tested on: ERBB3; design: species or system human, MV4-11 + K-562 + COLO205 + SK-N-BE2 + OVCAR-8; conditions: read-out: apparent Kd; compound concentrations: 100 nM and 1000 nM (sheet 'Samples'), CATDS: 0.13947545743424; n = 1
# NQO2 = tested on: NQO2; design: species or system human, MV4-11 + K-562 + COLO205 + SK-N-BE2 + OVCAR-8; conditions: read-out: apparent Kd; compound concentrations: 100 nM and 1000 nM (sheet 'Samples'), CATDS: 0.16308472458482501; n = 1
# Chain of Q6ZSR9 (Q6ZSR9 whole entry, looked up): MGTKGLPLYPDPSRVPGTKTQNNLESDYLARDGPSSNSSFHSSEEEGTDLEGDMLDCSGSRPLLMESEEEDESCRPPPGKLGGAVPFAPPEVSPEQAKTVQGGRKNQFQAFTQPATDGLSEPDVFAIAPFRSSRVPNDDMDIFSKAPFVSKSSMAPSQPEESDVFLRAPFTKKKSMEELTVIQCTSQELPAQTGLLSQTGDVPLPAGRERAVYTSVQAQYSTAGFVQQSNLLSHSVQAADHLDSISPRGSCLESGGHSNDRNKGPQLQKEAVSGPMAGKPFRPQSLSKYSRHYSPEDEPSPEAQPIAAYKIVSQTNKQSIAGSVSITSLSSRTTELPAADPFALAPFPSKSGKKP
compound,measurement,setting,value
COc1cc2ncn(-c3cc(OCCc4ccccc4)c(C(N)=O)s3)c2cc1OC [GSK204925A],potency estimated from few doses,AKT2; CATDS: 0.131386999232284,2300 nM
same,potency estimated from few doses,AKT3,1570 nM
same,potency estimated from few doses,MAP2K2; CATDS: 0.14753696988114701,1660 nM
same,potency estimated from few doses,MYLK3,137 nM
same,potency estimated from few doses,NQO1,1100 nM
same,potency estimated from few doses,RIOK2,2210 nM
O=C1N=C(NCCc2ccc(F)cc2)S/C1=C\c1ccc2ncccc2c1 [RO4508340-000],potency estimated from few doses,AIFM1,1310 nM
same,potency estimated from few doses,CLK1,643 nM
same,potency estimated from few doses,CLK4,744 nM
same,potency estimated from few doses,CSNK1G1,2380 nM
same,potency estimated from few doses,DAPK3,948 nM
same,potency estimated from few doses,DCTPP1,2100 nM
same,potency estimated from few doses,FN3KRP,1530 nM
same,potency estimated from few doses,FN3K,1520 nM
same,potency estimated from few doses,MAPK3,844 nM
same,potency estimated from few doses,NEK2,1320 nM
same,potency estimated from few doses,PBK,1220 nM
same,potency estimated from few doses,Q6ZSR9,1620 nM
same,potency estimated from few doses,RABL3,1290 nM
same,potency estimated from few doses,TESK1,1430 nM
Cc1nc(Nc2cnn(C3CCNCC3)c2)nc2c1N(C)C(=O)c1cc3ccccc3cc1N2C [HTH-01-015],potency estimated from few doses,AKT1,1310 nM
same,potency estimated from few doses,AKT2; CATDS: 0.10314044451286999,1870 nM
same,potency estimated from few doses,MAP2K1; CATDS: 9.8973729248026707E-2,2060 nM
same,potency estimated from few doses,MAP2K2; CATDS: 0.112091584059978,1580 nM
same,potency estimated from few doses,NCL,1470 nM
same,potency estimated from few doses,PIK3C3; CATDS: 0.115592517664726,1480 nM
same,potency estimated from few doses,PIK3CB; CATDS: 0.13740958062808101,1080 nM
same,potency estimated from few doses,PYGL,2120 nM
same,potency estimated from few doses,TAOK3,1760 nM
Cn1c(=O)c(F)c(Nc2ccc(I)cc2F)c2c(=O)n(OC[C@H](O)CO)cnc21 [TPKI-16],potency estimated from few doses,ADRBK1; CATDS: 0.13244009116627101,1780 nM
same,potency estimated from few doses,ERBB3,1370 nM
same,potency estimated from few doses,MAP2K1; CATDS: 0.50931897145829497,12.2 nM
same,potency estimated from few doses,MAP2K2; CATDS: 0.45776902126379299,15 nM
same,potency estimated from few doses,NQO2,677 nM
Cc1cccc(Cn2ccn3c(=O)cc(N4CCOCC4)nc23)c1 [GSK2297542A],potency estimated from few doses,ADRBK1; CATDS: 0.236668950824271,1590 nM
same,potency estimated from few doses,PIK3C3; CATDS: 0.27683551604583601,886 nM
same,potency estimated from few doses,PIK3CB; CATDS: 0.86026286553543596,48.3 nM
